Records with an inconclusive call do not appear. Calls of active or inactive are those of the source. The call rests on the fitted dose curve; in most records, active means well fitted inhibition curve with a large enough effect; inconclusive means small, poorly fitted or top-dose-only effect; inactive means flat fitted curve, though single readings scatter.

Holding throughout (assay): qHTS profiling for inhibitors of Plasmodium falciparum proliferation (AID 504749); further: nearly all actives have a fitted effect of over 60% in size
Holding throughout (settings): P. falciparum in erythrocytes, SYBR Green DNA, 72 h; series mostly up to 28.7 µM

One assay concerns CP237. In outline:
(§1)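 In a 72 h erythrocytic culture (37 C, humidified, 5% CO2) at 2.5% hematocrit and 0.3% starting parasitemia, compounds were tested; SYBR Green I in detergent lysis buffer stained parasite DNA overnight.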

For the next assay, the system named is CP238. Put shortly:
as §1

For a further assay, the system named is CP247. In outline:
as §1

For another assay, the system named is CP250. Put shortly: as §1
In another assay the test system is CP252. In outline: as §1
Another assay concerns CP260. In outline:
as §1

The next assay deals with CP262. Put shortly:
as §1

The next assay has as its system CP265. In outline: as §1
The subject of another assay is CP266. In outline: as §1
A further assay has as its system CP268. In outline:
as §1

The next assay concerns CP269. Put shortly: as §1
The subject of a further assay is CP286. Put shortly:
as §1

For the next assay, the system named is CP291. In outline: as §1
In the next assay the test system is CP305. In outline: as §1
The test system of the next assay is CP315. In outline:
as §1

The subject of the next assay is CP325. Put shortly:
as §1

The subject of the next assay is CP329. In outline:
as §1

A further assay relates to CP335. In outline: as §1
The test system of another assay is CP256. In outline: as §1
The subject of the next assay is CP297. Put shortly:
as §1
Potency means the concentration at half of the fitted maximal effect.

On to `C[Se]CCC(N)C(=O)O` (stereo not drawn), for which the Potency entry in the assay on CP237, in the assay with CP238, with CP247, in the assay with CP250, in the assay with CP252 and in the assay on CP260 was “inactive” each time. For the same compound, the Potency entry in the assay on CP262, in the assay with CP265, in the assay with CP266, in the assay on CP268, with CP269 and with CP286 was “inactive” throughout. In addition, the Potency result with CP291, in the assay on CP305, with CP315, in the assay on CP325, in the assay on CP329 and with CP335 was “inactive” each time.
Turning to `CC(C)[C@H](N)C(=O)OCCOCn1cnc2c(=O)[nH]c(N)nc21`, the Potency entry with CP237, with CP238, in the assay with CP247, with CP250, in the assay with CP252 and with CP256 was “inactive” throughout. Besides, the Potency result in the assay on CP260, in the assay on CP262, in the assay with CP265, in the assay on CP266, in the assay on CP268 and in the assay on CP269 was “inactive” in each case. Also, the Potency entry in the assay on CP286, in the assay with CP291, in the assay with CP297, in the assay on CP305, with CP315 and with CP325 was “inactive” each time. In addition, the Potency entry in the assay on CP329 and in the assay on CP335 was “inactive” in each case.
Turning to `Nc1ccc(S(N)(=O)=O)cc1`, the Potency entry in the assay on CP237, with CP238, with CP247, in the assay with CP250, in the assay with CP252 and with CP256 was “inactive” throughout. Besides, the Potency entry in the assay with CP260, in the assay with CP262, with CP265, in the assay on CP266, with CP268 and in the assay on CP269 was “inactive” each time. For the same compound, the Potency result in the assay with CP286, in the assay with CP291, with CP297, with CP305, in the assay on CP315 and in the assay with CP325 was “inactive” in each case. Besides, the Potency entry in the assay with CP329 and in the assay on CP335 was “inactive” throughout.
For `Clc1ccc(C(Cn2ccnc2)OCc2ccsc2Cl)c(Cl)c1` (stereo not drawn), the Potency in the assay with CP237 is 3.98 µM (active); in the assay on CP238 it was 10 µM (active); in the assay with CP247, 5.01 µM (active); in the assay with CP250, 11.2 µM (active); with CP252 it was 7.94 µM (active); in the assay with CP256 it was 10 µM (active). In addition, the Potency is 11.2 µM (active) with CP260; 13.5 µM (active) in the assay on CP262; 7.94 µM (active) in the assay on CP265; 12 µM (active) in the assay on CP268; 6.75 µM (active) with CP269; 7.08 µM (active) in the assay with CP286. The Potency in the assay with CP291 is 12 µM (active); in the assay with CP297, 3.79 µM (active); with CP305 it was 12 µM (active); in the assay on CP315 it was 15.1 µM (active); with CP325, 12 µM (active); in the assay with CP329 it was 13.5 µM (active). Moreover, the Potency with CP335 is 4.78 µM (active).
As for `N[C@@H](Cc1cc(I)c(Oc2cc(I)c(O)c(I)c2)c(I)c1)C(=O)O`, the Potency result in the assay on CP237, in the assay on CP238, in the assay with CP247, in the assay on CP250, with CP252 and in the assay with CP256 was “inactive” each time. The Potency result in the assay with CP260, in the assay on CP262, with CP265, with CP266, with CP268 and with CP269 was “inactive” each time. Besides, the Potency entry with CP286, with CP291, in the assay on CP297, with CP305, in the assay with CP315 and in the assay on CP325 was “inactive” each time. Also, the Potency result in the assay on CP329 and in the assay on CP335 was “inactive” each time.
`O=C(NCCO[N+](=O)[O-])c1cccnc1`: the Potency entry in the assay on CP237, in the assay with CP238, with CP247, in the assay with CP250, in the assay on CP252 and with CP256 was “inactive” in each case. For the same compound, the Potency result in the assay on CP260, with CP262, in the assay with CP265, with CP268, in the assay on CP269 and in the assay with CP286 was “inactive” in each case. Also, the Potency entry in the assay with CP291, with CP297, with CP305, in the assay on CP315, in the assay on CP325 and in the assay on CP329 was “inactive” each time. Further, in the assay with CP335, the Potency entry was “inactive”.
`Cc1ncc([N+](=O)[O-])n1CC(C)O` (stereo not drawn): the Potency result in the assay with CP237, with CP238, in the assay with CP247, with CP250, with CP252 and in the assay with CP256 was “inactive” each time. The Potency result with CP262, with CP265, in the assay on CP266, in the assay on CP268, in the assay on CP269 and in the assay with CP286 was “inactive” each time. Besides, the Potency entry with CP291, with CP305, with CP315, in the assay on CP325, with CP329 and in the assay on CP335 was “inactive” each time.
On to `CCC1=C(C)CN(C(=O)NCCc2ccc(S(=O)(=O)NC(=O)NC3CCC(C)CC3)cc2)C1=O` (stereo not drawn), for which the Potency entry in the assay on CP237, with CP238, with CP247, with CP250, with CP252 and in the assay with CP256 was “inactive” throughout. The Potency result in the assay with CP260, in the assay with CP262, in the assay with CP265, in the assay on CP266, in the assay with CP268 and in the assay with CP269 was “inactive” throughout. The Potency entry in the assay on CP286, with CP291, with CP297, in the assay with CP305, in the assay on CP315 and in the assay with CP325 was “inactive” each time. In addition, the Potency entry in the assay with CP329 and with CP335 was “inactive” throughout.
On to `O=C(O)c1cccc(-c2noc(-c3ccccc3F)n2)c1`, for which the Potency result with CP237, in the assay with CP238, in the assay on CP247, in the assay on CP250, in the assay on CP252 and in the assay on CP256 was “inactive” in each case. For the same compound, the Potency result in the assay with CP260, with CP262, with CP265, in the assay with CP266, with CP268 and in the assay with CP269 was “inactive” in each case. Further, the Potency entry in the assay on CP286, in the assay with CP291, in the assay on CP297, with CP305, in the assay on CP315 and in the assay on CP325 was “inactive” in each case. In addition, the Potency entry in the assay on CP329 and in the assay on CP335 was “inactive” throughout.
With `CCC(C)(Oc1ccc(C2(c3ccc(OC(C)(CC)C(=O)O)cc3)CCCCC2)cc1)C(=O)O` (stereo not drawn), the Potency result with CP237, with CP238, in the assay on CP247, in the assay on CP250, in the assay on CP252 and with CP256 was “inactive” each time. For the same compound, the Potency result in the assay on CP262, with CP265, in the assay on CP266, in the assay on CP268, with CP269 and in the assay with CP286 was “inactive” each time. Moreover, the Potency entry in the assay on CP291, with CP297, in the assay with CP305, in the assay on CP315, in the assay on CP325 and in the assay on CP329 was “inactive” in each case. Further, the Potency entry with CP335 is “inactive”.
Turning to `CCN(CCO)CCCC(C)Nc1ccnc2cc(Cl)ccc12` (stereo not drawn), the Potency result with CP237, in the assay with CP238, in the assay with CP247, in the assay on CP250, in the assay on CP252 and in the assay with CP256 was “inactive” in each case. In addition, the Potency result in the assay on CP260, in the assay with CP262, in the assay on CP265, in the assay with CP266, with CP268 and in the assay with CP269 was “inactive” each time. Further, the Potency result with CP305, in the assay on CP315, in the assay with CP325, in the assay on CP329 and in the assay on CP335 was “inactive” in each case.
For the compound `COc1ccc(C2(C#N)CCC(C(=O)O)CC2)cc1OC1CCCC1` (stereo not drawn), the Potency entry in the assay with CP237, with CP238, with CP247, in the assay with CP250, in the assay on CP252 and in the assay on CP256 was “inactive” throughout. Also, the Potency result with CP260, in the assay with CP262, with CP265, with CP268, with CP269 and in the assay on CP286 was “inactive” in each case. In addition, the Potency result in the assay on CP291, with CP297, in the assay with CP305, in the assay on CP315, in the assay on CP325 and in the assay on CP329 was “inactive” each time. Also, the Potency result with CP335 is “inactive”.
For `N=C(N=C(N)N)N1CCOCC1`, the Potency entry in the assay on CP237, in the assay on CP238, in the assay on CP247, with CP250, with CP252 and in the assay with CP256 was “inactive” throughout. Besides, the Potency result in the assay on CP260, in the assay on CP262, with CP265, with CP266, in the assay on CP268 and with CP269 was “inactive” throughout. Also, the Potency entry in the assay with CP286, in the assay on CP291, in the assay on CP297, with CP305, in the assay on CP315 and in the assay on CP325 was “inactive” in each case. Further, the Potency result in the assay with CP335 is “inactive”.
